HSP90 refold inh = blocks HSP90-mediated luciferase refolding in reticulocyte lysate | inhibition, % at 5.6 µM | Rabbit reticulocyte lysate, luciferase refolding luminescence, 3 h | 290,000 compounds, 0.91% hits;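 active = inhibition above the screen-wide mean plus 3 SD, computed separately per campaign, cut at about 16% in these data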;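 also: 0% = DMSO wells and 100% = 60 µM geldanamycin wells; inhibitors lower the luminescence because luciferase stays unfolded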
SENP8 block-1 = inhibitors of human SENP8 protease; Q96LD8; recombinant SENP8, Nedd8 substrate fluorescence; inhibition, % at 20 µM; 360,000 compounds, 0.64% hits; in the data active = inhibition mostly above about 40%, no sharp cut-off; inactive = mostly below about 27%
Target sequence (Q96LD8 whole entry, looked up): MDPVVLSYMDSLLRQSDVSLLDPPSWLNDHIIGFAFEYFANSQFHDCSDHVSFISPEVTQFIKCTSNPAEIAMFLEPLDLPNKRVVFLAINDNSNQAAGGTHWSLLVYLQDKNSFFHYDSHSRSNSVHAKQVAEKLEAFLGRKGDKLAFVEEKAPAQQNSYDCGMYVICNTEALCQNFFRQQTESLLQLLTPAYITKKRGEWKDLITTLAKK
SENP7 block = SENP7 protease inhibition; Q9BQF6; recombinant SENP7, Z-RLRGG-aminoluciferin luminescence, 40 min; inhibition, % at 5 µM; 330,000 compounds, 1.5% hits;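 active = inhibition above about 50% at the single test dose, limit read from the data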;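 also: plate controls were DMSO with enzyme for no effect and no enzyme buffer wells for full effect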
SENP6 block = inhibitors of human SENP6 protease | 330,000 compounds, 1.8% hits | inhibition, % at 10 µM | Recombinant SENP6 catalytic domain, aminoluciferin luminescence | Q9GZR1;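 active = inhibition above about 50% at the single tested dose, limit read from the data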;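 also: plate controls were DMSO wells with enzyme for no effect and DMSO wells lacking enzyme for full effect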
SENP8 block-2 = SENP8 protease inhibition. Q96LD8. inhibition, % at 10 µM. 330,000 compounds, 1.2% hits. purified SENP8, Z-RLRGG-aminoluciferin cleavage, luminescence; in the data active = inhibition above about 50%
SENP8 conf = confirmation of human SENP8 protease inhibitors | shares compounds with SENP7 block | Recombinant SENP8, Z-RLRGG-aminoluciferin luminescence, 60 min | inhibition, % at 12.5 µM | 6,200 compounds, 40% hits | AID 488912;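 active = mean inhibition across replicates above about 50%, limit read from the data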
SENP6 conf = confirmation of human SENP6 protease inhibitors; recombinant SENP6, Z-RLRGG-aminoluciferin luminescence; inhibition, % at 12.5 µM; AID 488915; 6,200 compounds, 58% hits; shares compounds with SENP7 block
SENP7 confirm = confirmation of human SENP7 protease inhibitors; recombinant SENP7, Z-RLRGG-aminoluciferin luminescence, 40 min; shares compounds with SENP7 block; 6,200 compounds, 69% hits; inhibition, % at 12.5 µM; AID 488917
Casp3 SENP sel = caspase-3 inhibition (SENP selectivity assay). shares compounds with SENP7 block. purified caspase-3, Z-DEVD-aminoluciferin luminescence, 60 min. inhibition, % at 12.5 µM. 6,200 compounds, 60% hits;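 active = mean inhibition above about 50%, limit read from the data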;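 also: plate controls were enzyme with DMSO for no effect and wells without caspase-3 for full effect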
Target sequence (P42574 28-227 limits assumed): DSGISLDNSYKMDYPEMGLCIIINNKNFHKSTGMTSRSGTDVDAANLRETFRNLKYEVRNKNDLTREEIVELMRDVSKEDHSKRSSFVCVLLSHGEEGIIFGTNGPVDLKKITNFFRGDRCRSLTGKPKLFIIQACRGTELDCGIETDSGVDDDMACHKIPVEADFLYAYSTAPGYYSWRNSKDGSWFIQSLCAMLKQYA
Luc interf = counter-screen for SENP inhibitors: luminescence interference; shares compounds with SENP7 block; Pre-incubated SENP8/Z-RLRGG-aminoluciferin, luciferase luminescence interference; inhibition, % at 12.5 µM; 6,200 compounds, 39% hits; AID 488919;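 active = mean inhibition above about 50% when retested at one dose, limit read from the data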;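 also: plate controls were DMSO wells with completed reaction for no effect and substrate without enzyme for full effect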
Active calls of the source: *. The list is not random: actives were taken first. Their share in the collection is about 2.7%.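 The calls were made as follows, unless noted: active = mean inhibition above about 50% in the one-dose retest (limit read from the data); inactive = the rest.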

What do the screens show for `Clc1ccc(-c2nc(-c3ccncc3)no2)c(Cl)c1`?
SENP8 block-1: 26; SENP7 block: 77*; SENP6 block: 63*; SENP8 block-2: 58*; SENP8 conf: 8; SENP6 conf: 10; SENP7 confirm: 26; Casp3 SENP sel: 20; Luc interf: 10

What do the screens show for `COc1ccc(S(=O)(=O)N2CCCN(CC(=O)Nc3ccc(NC(C)=O)cc3)CC2)cc1`?
HSP90 refold inh: -4; SENP8 block-1: 11; SENP7 block: 6; SENP6 block: 1; SENP8 block-2: 1

How did Cc1ccc(C(=O)O)c(C(=O)Nc2nc3ccccc3s2)c1 do in these assays?
HSP90 refold inh: -2; SENP8 block-1: 16; SENP7 block: -2; SENP6 block: 69*; SENP8 block-2: 67*; SENP8 conf: 90*; SENP6 conf: 91*; SENP7 confirm: 100*; Casp3 SENP sel: 95*; Luc interf: 76*

How did Cc1[nH]c2ccccc2c1-c1nc2ccccc2[nH]1 do in these assays?
HSP90 refold inh: -2; SENP8 block-1: -130; SENP7 block: -1; SENP6 block: -8; SENP8 block-2: -11

Results for O=C(N/N=C/C(Cl)=C\c1ccccc1)c1cccs1 ?
HSP90 refold inh: -3; SENP8 block-1: -19; SENP7 block: 43; SENP6 block: 63*; SENP8 block-2: 52*; SENP8 conf: 9; SENP6 conf: 59*; SENP7 confirm: 85*; Casp3 SENP sel: 31; Luc interf: 9

How did O=C(Cn1ncc(Cl)c(Cl)c1=O)c1ccc2c(c1)OCCO2 do in these assays?
SENP8 block-1: -3; SENP7 block: 23; SENP6 block: 56*; SENP8 block-2: 41; SENP8 conf: 15; SENP6 conf: 40; SENP7 confirm: 48; Casp3 SENP sel: 20; Luc interf: 9

What do the screens show for `CCn1nc(C(=O)Nc2ccc(S(=O)(=O)Nc3nccs3)cc2)c2ccccc2c1=O`?
HSP90 refold inh: 5; SENP8 block-1: 13; SENP7 block: 7; SENP6 block: -4; SENP8 block-2: 11

How did Cc1csc(NC(=O)c2ccc(C)c(S(=O)(=O)N3CCCCC3)c2)n1 do in these assays?
HSP90 refold inh: 4; SENP8 block-1: 22; SENP7 block: 5; SENP6 block: 22; SENP8 block-2: -7

Results for C/C(=N\NC(=O)COc1ccc(C#N)cc1)c1ccccc1OC(F)F ?
HSP90 refold inh: 1; SENP8 block-1: 12; SENP7 block: 3; SENP6 block: -39; SENP8 block-2: -11

How did Cc1nc2nc(-c3ccc(F)cc3)cn2nc1C do in these assays?
HSP90 refold inh: -4; SENP8 block-1: -318; SENP7 block: 1; SENP6 block: 67*; SENP8 block-2: 71*; SENP8 conf: 47; SENP6 conf: 92*; SENP7 confirm: 100*; Casp3 SENP sel: 97*; Luc interf: 54*

Results for O=[N+]([O-])c1cccc(NNS(=O)(=O)c2ccccc2F)c1 ?
HSP90 refold inh: 0; SENP8 block-1: 13; SENP7 block: -1; SENP6 block: -2; SENP8 block-2: -10

How did CCOc1ccc(/C=C/C(=O)CCC(=O)O)cc1 do in these assays?
HSP90 refold inh: -6; SENP8 block-1: 6; SENP7 block: 63*; SENP6 block: 70*; SENP8 block-2: 41; SENP8 conf: 66*; SENP6 conf: 53*; SENP7 confirm: 84*; Casp3 SENP sel: 0; Luc interf: 72*

Source: PubChem BioAssay (several laboratories)
